Laboratory results from PubChem BioAssay AID1159580 (chemical genetic matrix, 2015).
Where “and” joins values, the source holds several entries; their conditions need not be identical. Identical values can stand only once. Hit rate of the full screen: of about 5,500 compounds, about 2,000 (36%) were called active. Roughly 18% stayed inconclusive and do not appear here. Rule as the data show it: active = normalized growth mostly below about 0.91 (no sharp cut-off); inconclusive = no clear call, values can overlap the other calls; inactive = mostly above about 0.92. The list shows a part of the results.

Test: chemical genetic growth profiling, strain panel (AID 1159580);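 also: tested at 20 µM; growth read once vehicle control cultures reached saturation at 30 °C; 1 = growth at the plate median or of vehicle wells; lower values mean less growth of the strain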
Settings: S. cerevisiae deletion strains, growth OD

Measured: normalized growth

CCn1cc(C(=O)O)c(=O)c2cc3c(cc21)OCO3
inactive: locus YAL013W, strain DEP1, hits give low values 1.01 | locus YAL021C, strain ccr4, hits give low values 0.967 | locus YAL026C, strain drs2, hits give low values 0.982 | locus YAL030W, strain snc1, hits give low values 0.977 | locus YAL040C, strain CLN3, hits give low values 0.97 | locus YBL061C, strain skt5, hits give low values 0.977 | locus YBR009C, strain hhf1, hits give low values 0.977 | locus YBR021W, strain FUR4, hits give low values 1.01 | locus YBR023C, strain chs3, hits give low values 0.957 | locus YBR171W, strain sec66, hits give low values 0.962 | locus YBR229C, strain ROT2, hits give low values 1.01 | locus YBR231C, strain swc5, hits give low values 0.979 | locus YBR279W, strain paf1, hits give low values 0.977 | locus YCL011C, strain gbp2, hits give low values 0.974 | locus YCL016C, strain dcc1, hits give low values 0.988 | locus YCL029C, strain bik1, hits give low values 0.997 | locus YCL061C, strain MRC1 (second series), hits give low values 0.991 | locus YCL061C, strain MRC1, hits give low values 0.971 | locus YCL069W, strain vba3, hits give low values 0.98 | locus YCR088W, strain abp1, hits give low values 0.981 | locus YDL005C, strain med2, hits give low values 0.971 | locus YDL035C, strain GPR1, hits give low values 1.02 | locus YDL040C, strain nat1, hits give low values 0.985 | locus YDL074C, strain BRE1, hits give low values 1.06 | locus YDL101C, strain DUN1, hits give low values 1.02 | locus YDL134C, strain PPH21, hits give low values 1 | locus YDL185W, strain tfp1, hits give low values 0.999 | locus YDL192W, strain arf1, hits give low values 0.99 | locus YDR001C, strain nth1, hits give low values 0.979 | locus YDR069C, strain doa4, hits give low values 0.989 | locus YDR101C, strain arx1, hits give low values 0.993 | locus YDR137W, strain rgp1, hits give low values 0.857 | locus YDR150W, strain NUM1, hits give low values 0.99 | locus YDR159W, strain sac3, hits give low values 0.996 | locus YDR162C, strain NBP2, hits give low values 1.01 | locus YDR195W, strain ref2 0.983 | locus YDR297W, strain sur2, hits give low values 0.98 | locus YDR318W, strain mcm21, hits give low values 1 | locus YDR334W, strain swr1, hits give low values 0.955 | locus YDR335W, strain msn5, hits give low values 0.984 | locus YDR363W, strain ESC2, hits give low values 0.973 | locus YDR388W, hits give low values 0.99 | locus YDR392W, strain spt3, hits give low values 0.914 | locus YDR502C, strain sam2, hits give low values 1.01 | locus YEL003W, strain gim4, hits give low values 1 | locus YEL037C, strain rad23, hits give low values 0.975 | locus YEL061C, strain CIN8 (second series), hits give low values 0.98 | locus YEL061C, strain CIN8, hits give low values 1.01 | locus YER002W, strain NOP16, hits give low values 0.967 | locus YER015W, strain faa2, hits give low values 0.983 | locus YER016W, strain bim1, hits give low values 0.993 | locus YER110C, hits give low values 0.991 | locus YER111C, strain swi4, hits give low values 0.972 | locus YER155C, strain BEM2 (second series), hits give low values 0.979 | locus YER155C, strain BEM2, hits give low values 1.01 | locus YER167W, strain BCK2, hits give low values 1.01 | locus YFR010W, strain ubp6, hits give low values 0.97 | locus YGL078C, strain dbp3, hits give low values 0.99 | locus YGL086W, strain mad1, hits give low values 1.01 | locus YGL167C, strain pmr1, hits give low values 0.976 | locus YGL173C, strain kem1, hits give low values 0.974 | locus YGL227W, strain vid30, hits give low values 0.978 | locus YGL240W, strain doc1, hits give low values 0.988 | locus YGL248W, strain PDE1, hits give low values 1.02 | locus YGL253W, strain hxk2, hits give low values 0.991 | locus YGR135W, strain pre9, hits give low values 0.99 | locus YGR229C, strain SMI1, hits give low values 1.02 | locus YGR252W, strain gcn5, hits give low values 1 | locus YHR013C, strain ard1, hits give low values 0.959 | locus YHR027C, strain rpn1, hits give low values 0.971 | locus YHR030C, strain SLT2, hits give low values 1.01 and 1.07 | locus YHR079C, strain IRE1 (second series), hits give low values 0.992 | locus YHR079C, strain IRE1, hits give low values 1.11 | locus YHR094C, strain hxt1, hits give low values 0.987 | locus YHR129C, strain ARP1, hits give low values 1.01 | locus YHR142W, strain chs7, hits give low values 0.933 | locus YHR200W, strain rpn10, hits give low values 1 | locus YIL066C, strain RNR3, hits give low values 1.02 | locus YIL073C, strain SPO22, hits give low values 0.987 | locus YIL125W, strain kgd1, hits give low values 0.995 | locus YIR030C, strain dcg1, hits give low values 0.999 | locus YJL092W, strain hpr5, hits give low values 0.981 | locus YJL095W, strain BCK1 (second series), hits give low values 0.983 | locus YJL095W, strain BCK1, hits give low values 1.03 and 1.04 | locus YJL115W, strain asf1, hits give low values 0.974 | locus YJL129C, strain trk1, hits give low values 0.974 | locus YJL134W, strain LCB3, hits give low values 1.01 | locus YJL154C, strain vps35, hits give low values 0.969 | locus YJL164C, strain tpk1, hits give low values 0.997 | locus YJL166W, strain qcr8, hits give low values 0.969 | locus YJL168C, strain set2, hits give low values 0.997 | locus YJL187C, strain SWE1 (second series), hits give low values 1.03 | locus YJL187C, strain SWE1, hits give low values 0.975 | locus YJR043C, strain POL32, hits give low values 1.02
